Values joined by “and” are separate entries in the source; they are usually repeats but may differ in a detail not shown here. Equal values may be shown once.
Target: Follistatin (Homo sapiens) (UniProt P19883)
Assay: FST protein binding to printed compounds – biochemical, small-molecule microarray, 635/667 nm fluorescence, primary screen (AID 1132)
Details: 635 nm fluorescence, higher = more signal

Follistatin (Homo sapiens), sequence (P19883 whole entry, looked up): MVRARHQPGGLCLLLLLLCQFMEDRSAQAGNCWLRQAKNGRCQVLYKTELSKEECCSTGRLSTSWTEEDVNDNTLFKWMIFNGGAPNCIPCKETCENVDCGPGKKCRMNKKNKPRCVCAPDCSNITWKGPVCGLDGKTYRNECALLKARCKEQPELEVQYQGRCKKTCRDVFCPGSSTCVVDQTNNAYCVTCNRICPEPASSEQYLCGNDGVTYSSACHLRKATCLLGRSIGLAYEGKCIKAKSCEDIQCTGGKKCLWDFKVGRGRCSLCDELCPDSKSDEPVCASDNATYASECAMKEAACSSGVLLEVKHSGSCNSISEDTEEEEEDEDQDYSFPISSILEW

Structure (SMILES) | composite z-score
C=CCN(C(=O)C1N(c2c(Cl)cccc2CO)C(=O)C2C(C(=O)O)C3C=CC21O3)c1ccc(OC)cc1 (stereo unspecified) | -1.08 and -1.26
C=CCN(C(=O)C1N(CCOCCO)C(=O)C2C(C(=O)O)C3C=CC21O3)C(C)(C)C (stereo unspecified) | -2.09 and -1.58
COC(=O)C1=C2N(Cc3ccccc3)C(C)=C(C(=O)OC)[C@@H](c3ccccc3)N2C(=O)[C@](O)(C(=O)OC)C1 | 0.419 and 0.587
O=c1n(-c2ccccc2)c(=O)n2n1CC[C@@H]1C(=NOC[C@@H](O)COCc3ccco3)[C@H]3O[C@H]3[C@@H](O)[C@@H]12 | 1.15 and 0.461
CC(CO)N1C(=O)[C@@H]2C3C(=O)OCCC=C[C@H]3OC23C=CCN(c2ccc(Cl)cc2)C(=O)[C@@H]13 (stereo partly specified) | -1.49 and 0.33
CC(C)[Si]1(C(C)C)OCc2cc(CCCc3cc4c(c(CCc5ccccc5)n3)[Si](C(C)C)(C(C)C)OC4)nc(CCc3ccccc3)c21 | -0.43 and 0.238
C=CCN(Cc1ccccc1)C(=O)C1N(CCOCCO)C(=O)C2C(C(=O)O)C3C=CC21O3 (stereo unspecified) | -3.29 and -1.2
C[N+](C)(C)CCCCCCNC(=O)[C@H]1C[C@H]2C(=O)N[C@@H](CCCC[N+](C)(C)C)C(=O)N2[C@H]1c1cccc(OCCO)c1 | 1.39 and 1.43
CCCCCN1CC=CC23O[C@@H]4C=CCCOC(=O)C4[C@H]2C(=O)N(C(C)CO)[C@@H]3C1=O (stereo partly specified) | -0.11 and -0.0282
O=C1[C@H]2[C@H]3[C@H](O)[C@H](O)CC(=NOCc4ccccc4)[C@H]3CC[C@H]2C(=O)N1Cc1ccccc1 | 0.659
CO[C@H]1COC(=O)CC=C[C@H](C)[C@H](OC)COC(=O)[C@@H](C)COC(=O)CC=C[C@@H]1C | 1.13 and 0.8

— PubChem BioAssay
